Measured values published in PubChem BioAssay AID504895 (National Center for Advancing Translational Sciences (NCATS), 2011).
Results filed as inconclusive are left out. Unmarked numbers belong to inactive results. Calls of active or inactive are those of the source. Calls come from the whole dose curve; as a rule, active = well fitted curve in the direction sought with a large enough effect; inconclusive = small, poorly fitted or top-dose-only effect, or another doubt; inactive = no such curve, though single readings can be large or run the other way.

Biological target: Protein phosphatase EYA2 (Homo sapiens) (UniProt O00167)
Test: Inhibitors of Eya2ED: Hit Confirmation in Primary Screen
Details: Recombinant Eya2ED, OMFP fluorescence phosphatase assay; series mostly up to 76.9 µM; activity change, negative = inhibition: at the top concentration
Outline: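 Eya2 (dispensed at 0.2 uM) was preincubated 10 min at ambient with compound in 50 mM HEPES pH 7.5, 50 mM NaCl, 5 uM MgCl2, 0.05% BSA, 1 mM DTT. OMFP (dispensed at 50 uM) was then added, and fluorescence (ex 485/em 525 nm) was read after 10 min. Retested as 12-point titrations; EGTA control.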

Chain of Protein phosphatase EYA2 (Homo sapiens) (O00167 whole entry, looked up): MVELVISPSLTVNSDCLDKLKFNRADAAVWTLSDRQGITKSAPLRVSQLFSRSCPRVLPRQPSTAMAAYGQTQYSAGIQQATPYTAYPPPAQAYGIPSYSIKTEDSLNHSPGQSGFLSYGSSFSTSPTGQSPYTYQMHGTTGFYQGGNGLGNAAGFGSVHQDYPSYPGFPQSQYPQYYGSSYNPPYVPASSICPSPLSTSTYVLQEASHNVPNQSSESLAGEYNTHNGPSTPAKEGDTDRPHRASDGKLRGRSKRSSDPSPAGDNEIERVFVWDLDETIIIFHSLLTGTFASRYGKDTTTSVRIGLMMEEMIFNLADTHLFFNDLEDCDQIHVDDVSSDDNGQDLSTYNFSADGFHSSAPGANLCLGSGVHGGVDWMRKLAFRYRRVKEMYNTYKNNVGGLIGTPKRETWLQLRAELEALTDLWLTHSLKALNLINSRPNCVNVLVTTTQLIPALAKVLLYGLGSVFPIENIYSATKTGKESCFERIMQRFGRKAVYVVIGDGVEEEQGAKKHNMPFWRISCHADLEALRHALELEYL

Structure (SMILES)	activity change, negative = inhibition	Potency
Cc1cccc(-n2c(-c3csc(C(C)C)c3)n[nH]c2=S)c1	-18.6%	–
Cc1ccc2occ(/C=N/NC(=O)[C@@H](N)Cc3ccccc3)c(=O)c2c1	12.1%	–
CCOC(=O)c1[nH]c(C)c(C(=O)OCC(=O)Nc2sc3c(c2C#N)CCCCC3)c1C	-4.09%	–
O=C(O)C1CC(=O)N(c2ccc(Br)cc2)C1 (stereo unspecified)	10.9%	–
CCN(C(=O)COC(=O)c1cc(OC)c(OC)cc1[N+](=O)[O-])C1CCS(=O)(=O)C1 (stereo unspecified)	8.87%	–
O=C(c1ccccc1Cl)N1CCN(C(=O)C2CCCO2)CC1 (stereo unspecified)	-18.2%	–
COc1cccc2[nH]c3c(=O)[nH]cnc3c12	1.53%	–
C=CCOc1ccc(/C=C/C(=O)OCC(=O)N2CCCc3ccccc32)cc1	-12.6%	–
O=C(N/N=C\c1ccc(Sc2ccccn2)o1)c1cccc(Br)c1	–	1.84 µM (active)
Cn1c(CNC(=O)c2ccc(Cl)cc2)nnc1SCC(=O)NC1=NCCS1	-10.6%	–
O=C(N/N=C/c1ccc(Sc2nc3ccccc3[nH]2)o1)c1ccncc1	-12.2%	–
Cn1cccc1C(=O)Nc1ccc(Cl)c(S(=O)(=O)N2CCCCC2)c1	-22.9%	–
Cc1cccc(C(=O)Nc2c(C(=O)N(C)C)cnn2-c2ccccc2)c1	-13.3%	–
O=C(NC(=S)Nc1ccccc1N1CCCCC1)c1ccc(F)cc1Cl	-8.89%	–
COC(=O)/C=C1\NCCNC1=O	-20.2%	–
NC(=O)C1CCN(CC(=O)Nc2ccc3c(c2)OCCO3)CC1	-18.7%	–

Structure (SMILES)	activity change, negative = inhibition	Potency
CC(NC(=O)COC(=O)C1CC1C)c1cccc(Cl)c1 (stereo unspecified)	-16%	–
CN1CC[n+]2cnc3ccccc3c21	-18.8%	–
O=C(NCCc1ccc(Cl)cc1)C1CCN(C(=O)N2CCOc3ccccc32)CC1	-4.76%	–
Cc1nn(C)c(C)c1NC(=O)Nc1ccc(Cl)c(Cl)c1	-26.5%	–
COc1c(O)ccc(/C=N\NC(=O)c2ccc3c(c2)OCO3)c1[N+](=O)[O-]	-18%	–
O=C(Cc1ccccc1F)NC1CCCN(Cc2ccc(Cl)cc2)C1 (stereo unspecified)	-14.9%	–
O=C(C[C@H]1C/C=C/CC[C@H](Cc2ccc(F)cc2)C(=O)O[C@H](c2ccccc2)CNC1=O)NCCO	-32.4%	–
N=C(N)SCc1ncccc1O	6.85%	–
O=C(COc1cccc(C(F)(F)F)c1)NCC(c1ccco1)N1CCCC1 (stereo unspecified)	-8.36%	–
Cn1c(=O)c(C(=O)Nc2ncccc2O)c(O)c2ccccc21	-11.4%	–
COc1ccc(NC(=O)CNc2cc(S(=O)(=O)N3CCOCC3)ccc2N2CCOCC2)c(OC)c1	-11.5%	–
O=C(NCc1ccccn1)C1CCCN(Cc2cnn(-c3ccccc3)c2-n2cccc2)C1 (stereo unspecified)	0.326%	–
O=C(CCCN=C1NS(=O)(=O)c2ccccc21)OCc1ccc(F)cc1	-0.078%	–
CC(=O)c1c(C)[nH]c(C(=O)NNC(=O)c2ccc(Br)cc2)c1C	-4.21%	–
CO/N=C(\N)c1nonc1N	14.5%	–
